Laboratory results published in the supplement of paper PMC6411743.
± gives the standard deviation of the averaged measurements. The full data set covers some 6,500 targets. This sample favours those with the largest changes.

Compound: Nc1ncnc2c1ncn2[C@@H]1O[C@H](COP(=O)(O)OP(=O)(O)OP(=O)(O)O)[C@@H](O)[C@H]1O [adenosine triphosphate]
Assay: NP40-soluble protein abundance relative to vehicle (solubility fold change) (ratio); higher = more soluble protein in presence of ATP
Details: concentration: 2mM
Procedure, shortened: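 Jurkat crude lysate prepared with a Dounce homogeniser was treated at eight concentrations spanning 0.1 to 10 mM, 10 min at room temperature then 3 min at 37 °C. Solubilisation with 0.8% NP40 and benzonase and ultracentrifugation preceded TMT labelling of the supernatant for LC-MS/MS. Fold change against the detergent-processed vehicle was determined per replicate from vsn-normalised intensities, across three independent experiments.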

Sequence of UniProt P04632 (P04632 whole entry, one chain of several): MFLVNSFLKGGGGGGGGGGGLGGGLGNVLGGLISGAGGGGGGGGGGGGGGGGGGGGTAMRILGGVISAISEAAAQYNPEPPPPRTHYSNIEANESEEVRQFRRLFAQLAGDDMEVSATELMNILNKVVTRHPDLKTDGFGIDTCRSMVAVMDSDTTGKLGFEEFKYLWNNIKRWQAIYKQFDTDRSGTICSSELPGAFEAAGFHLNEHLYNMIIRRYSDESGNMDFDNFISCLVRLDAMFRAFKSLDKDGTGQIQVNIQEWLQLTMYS
Sequence of UniProt O43865 (O43865 whole entry): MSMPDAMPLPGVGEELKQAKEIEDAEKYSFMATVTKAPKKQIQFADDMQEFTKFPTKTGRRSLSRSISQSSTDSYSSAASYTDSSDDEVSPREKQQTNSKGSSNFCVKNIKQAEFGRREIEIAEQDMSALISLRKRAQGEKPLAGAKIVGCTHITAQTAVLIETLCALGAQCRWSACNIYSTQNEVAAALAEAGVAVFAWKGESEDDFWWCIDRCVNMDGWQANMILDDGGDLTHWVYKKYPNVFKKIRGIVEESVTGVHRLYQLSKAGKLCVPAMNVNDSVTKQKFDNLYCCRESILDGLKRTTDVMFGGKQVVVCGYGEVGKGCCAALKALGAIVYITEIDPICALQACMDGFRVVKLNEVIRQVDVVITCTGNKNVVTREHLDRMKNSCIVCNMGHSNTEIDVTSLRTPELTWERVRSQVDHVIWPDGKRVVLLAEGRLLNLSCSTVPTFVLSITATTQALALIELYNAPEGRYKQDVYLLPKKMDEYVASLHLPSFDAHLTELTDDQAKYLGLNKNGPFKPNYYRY
Sequence of UniProt Q9H2U2 (Q9H2U2 whole entry, one chain of several): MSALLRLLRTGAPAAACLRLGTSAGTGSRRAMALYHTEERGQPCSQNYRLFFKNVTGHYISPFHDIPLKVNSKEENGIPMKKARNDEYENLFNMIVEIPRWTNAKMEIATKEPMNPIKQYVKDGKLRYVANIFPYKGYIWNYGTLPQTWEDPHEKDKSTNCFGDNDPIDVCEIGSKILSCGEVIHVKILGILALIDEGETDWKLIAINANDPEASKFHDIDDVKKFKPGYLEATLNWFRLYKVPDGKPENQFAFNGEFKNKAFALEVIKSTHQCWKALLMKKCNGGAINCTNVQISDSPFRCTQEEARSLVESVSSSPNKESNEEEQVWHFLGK
Sequence of UniProt Q96EV2 (Q96EV2 whole entry, one chain of several): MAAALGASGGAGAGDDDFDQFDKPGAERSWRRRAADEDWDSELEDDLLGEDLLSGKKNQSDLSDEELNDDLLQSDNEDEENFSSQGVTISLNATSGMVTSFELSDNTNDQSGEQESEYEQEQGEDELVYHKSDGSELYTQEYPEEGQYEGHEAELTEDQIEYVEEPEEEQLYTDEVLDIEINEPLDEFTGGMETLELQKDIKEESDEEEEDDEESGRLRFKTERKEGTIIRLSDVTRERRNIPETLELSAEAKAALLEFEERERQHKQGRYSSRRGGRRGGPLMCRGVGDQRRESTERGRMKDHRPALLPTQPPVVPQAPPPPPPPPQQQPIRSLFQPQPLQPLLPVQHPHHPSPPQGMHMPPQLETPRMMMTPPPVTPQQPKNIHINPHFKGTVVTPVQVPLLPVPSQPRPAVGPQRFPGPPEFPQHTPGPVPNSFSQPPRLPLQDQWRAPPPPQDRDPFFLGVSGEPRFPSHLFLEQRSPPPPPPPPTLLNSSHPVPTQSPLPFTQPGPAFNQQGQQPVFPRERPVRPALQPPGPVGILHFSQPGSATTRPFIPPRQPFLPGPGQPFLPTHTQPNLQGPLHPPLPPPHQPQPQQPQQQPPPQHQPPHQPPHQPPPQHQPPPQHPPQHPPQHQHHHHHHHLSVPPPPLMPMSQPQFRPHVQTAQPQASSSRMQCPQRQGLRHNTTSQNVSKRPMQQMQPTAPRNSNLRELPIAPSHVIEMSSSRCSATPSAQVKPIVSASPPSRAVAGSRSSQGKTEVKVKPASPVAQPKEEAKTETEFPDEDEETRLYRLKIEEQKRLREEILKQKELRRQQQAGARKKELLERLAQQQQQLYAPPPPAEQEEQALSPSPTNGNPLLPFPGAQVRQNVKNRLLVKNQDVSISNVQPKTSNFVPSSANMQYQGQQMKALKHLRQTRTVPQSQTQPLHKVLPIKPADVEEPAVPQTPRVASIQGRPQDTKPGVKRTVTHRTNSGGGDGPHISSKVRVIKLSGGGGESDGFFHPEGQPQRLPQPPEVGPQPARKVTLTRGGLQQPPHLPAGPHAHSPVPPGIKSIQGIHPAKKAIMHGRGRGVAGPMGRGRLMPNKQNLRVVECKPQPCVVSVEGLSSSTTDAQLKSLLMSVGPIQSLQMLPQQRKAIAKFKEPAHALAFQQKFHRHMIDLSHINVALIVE
Sequence of UniProt Q8WYJ6 (Q8WYJ6 whole entry, one chain of several): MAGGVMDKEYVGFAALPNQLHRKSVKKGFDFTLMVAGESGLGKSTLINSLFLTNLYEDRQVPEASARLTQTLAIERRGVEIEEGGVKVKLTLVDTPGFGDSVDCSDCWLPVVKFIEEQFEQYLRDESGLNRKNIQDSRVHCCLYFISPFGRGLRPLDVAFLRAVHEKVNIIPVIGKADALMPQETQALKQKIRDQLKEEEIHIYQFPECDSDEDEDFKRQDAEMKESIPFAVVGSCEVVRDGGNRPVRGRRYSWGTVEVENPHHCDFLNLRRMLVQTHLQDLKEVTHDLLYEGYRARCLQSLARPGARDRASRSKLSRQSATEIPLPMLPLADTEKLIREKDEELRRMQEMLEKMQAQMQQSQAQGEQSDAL
Sequence of UniProt O75832 (O75832 whole entry, one chain of several): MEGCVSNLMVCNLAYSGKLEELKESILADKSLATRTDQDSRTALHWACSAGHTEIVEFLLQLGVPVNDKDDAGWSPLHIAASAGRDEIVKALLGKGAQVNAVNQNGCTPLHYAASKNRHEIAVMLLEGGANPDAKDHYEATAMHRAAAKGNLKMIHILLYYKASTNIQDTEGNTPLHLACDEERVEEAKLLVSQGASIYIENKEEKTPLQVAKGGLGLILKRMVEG
Sequence of UniProt Q03252 (Q03252 whole entry, one chain of several): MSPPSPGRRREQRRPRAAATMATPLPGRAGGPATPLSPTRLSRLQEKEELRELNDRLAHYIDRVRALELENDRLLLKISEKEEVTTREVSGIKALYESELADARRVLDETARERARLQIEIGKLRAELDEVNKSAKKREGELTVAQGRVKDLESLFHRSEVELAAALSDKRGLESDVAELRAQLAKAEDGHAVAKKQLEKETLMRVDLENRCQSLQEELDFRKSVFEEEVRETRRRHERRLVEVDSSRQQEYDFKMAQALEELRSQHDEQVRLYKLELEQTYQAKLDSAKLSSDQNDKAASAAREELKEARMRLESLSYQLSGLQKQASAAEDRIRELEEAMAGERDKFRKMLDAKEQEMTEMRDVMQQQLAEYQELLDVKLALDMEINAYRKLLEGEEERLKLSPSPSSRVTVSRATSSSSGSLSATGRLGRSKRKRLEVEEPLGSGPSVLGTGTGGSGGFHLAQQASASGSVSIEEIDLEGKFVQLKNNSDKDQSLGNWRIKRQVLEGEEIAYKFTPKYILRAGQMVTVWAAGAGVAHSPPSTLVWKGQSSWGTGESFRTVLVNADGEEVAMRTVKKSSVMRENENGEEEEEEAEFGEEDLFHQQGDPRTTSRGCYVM
Sequence of UniProt Q9Y592 (Q9Y592 whole entry, one chain of several): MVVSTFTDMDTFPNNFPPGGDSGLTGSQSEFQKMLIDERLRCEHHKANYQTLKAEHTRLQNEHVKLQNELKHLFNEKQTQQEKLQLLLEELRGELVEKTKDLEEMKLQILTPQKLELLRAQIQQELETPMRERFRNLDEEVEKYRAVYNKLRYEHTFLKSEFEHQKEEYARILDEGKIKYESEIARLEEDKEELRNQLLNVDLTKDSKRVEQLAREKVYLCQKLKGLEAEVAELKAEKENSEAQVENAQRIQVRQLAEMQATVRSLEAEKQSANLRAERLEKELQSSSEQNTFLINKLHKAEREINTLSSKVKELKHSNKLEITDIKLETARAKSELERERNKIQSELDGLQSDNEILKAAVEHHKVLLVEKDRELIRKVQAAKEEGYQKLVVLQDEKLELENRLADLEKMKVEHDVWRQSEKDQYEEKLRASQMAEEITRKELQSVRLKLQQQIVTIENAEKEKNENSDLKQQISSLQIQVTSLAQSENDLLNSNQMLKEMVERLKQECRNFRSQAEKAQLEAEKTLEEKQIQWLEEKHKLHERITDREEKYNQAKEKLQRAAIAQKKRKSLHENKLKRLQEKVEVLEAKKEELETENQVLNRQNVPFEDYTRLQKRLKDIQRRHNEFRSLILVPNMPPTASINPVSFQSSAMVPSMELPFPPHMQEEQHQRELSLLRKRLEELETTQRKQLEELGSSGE
Sequence of UniProt O43513 (O43513 whole entry): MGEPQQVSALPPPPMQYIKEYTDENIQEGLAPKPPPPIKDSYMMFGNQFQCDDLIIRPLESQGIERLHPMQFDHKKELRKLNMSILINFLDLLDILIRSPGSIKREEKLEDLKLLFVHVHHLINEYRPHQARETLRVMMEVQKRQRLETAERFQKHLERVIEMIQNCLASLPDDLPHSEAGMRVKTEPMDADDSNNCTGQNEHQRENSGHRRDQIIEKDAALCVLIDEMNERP
Sequence of UniProt Q96MF7 (Q96MF7 whole entry, one chain of several): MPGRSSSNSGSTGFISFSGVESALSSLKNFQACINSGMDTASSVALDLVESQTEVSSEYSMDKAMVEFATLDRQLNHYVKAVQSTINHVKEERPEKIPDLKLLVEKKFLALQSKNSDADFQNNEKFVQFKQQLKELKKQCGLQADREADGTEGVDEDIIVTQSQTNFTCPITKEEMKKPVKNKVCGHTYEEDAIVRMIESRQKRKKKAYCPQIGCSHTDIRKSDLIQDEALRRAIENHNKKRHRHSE
Sequence of UniProt P56556 (P56556 whole entry, one chain of several): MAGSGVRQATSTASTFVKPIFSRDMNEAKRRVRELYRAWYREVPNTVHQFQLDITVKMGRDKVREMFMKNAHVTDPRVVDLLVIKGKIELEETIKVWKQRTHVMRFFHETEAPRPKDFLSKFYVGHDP

Target	NP40-soluble protein abundance
UniProt O00560|O00560-2	0.946 ± 0.041
DNAJC13 (UniProt O75165)	1.29 ± 0.095
DYNC1LI2 (UniProt O43237)	0.939 ± 0.049
J3KNW7|Q9Y592|Q9Y592-2 (UniProt Q9Y592)	0.9299 ± 0.0068
SLC25A20 (UniProt O43772)	0.945 ± 0.037
C9JLB7|Q96HP4 (UniProt Q96HP4)	1.1 ± 0.1
B1AJY7|O75832 (UniProt O75832)	0.973 ± 0.031
A0A0A0MTC1|A0A0A0MTR7 (UniProt Q63HN8)	1.11 ± 0.096
H3BPD5|P78549|P78549-2|P78549-3 (UniProt P78549)	1.2 ± 0.029
J3KTD6|Q96GD4|Q96GD4-5 (UniProt Q96GD4)	1.47 ± 0.18
A0A0C4DGQ5|P04632 (UniProt P04632)	0.964 ± 0.077
A0A0G2JPT5|O75943|O75943-2 (UniProt O75943)	1.59 ± 0.3
B7ZBA0|Q8NI27 (UniProt Q8NI27)	1.62 ± 0.074
A0A0C4DGB9|Q9H2U2 (UniProt Q9H2U2)	0.97 ± 0.029
E9PEN0|Q8WYH8|Q8WYH8-2 (UniProt Q8WYH8)	1.3 ± 0.29
E7EUT5|P04406 (UniProt P04406)	0.959 ± 0.074
B4DWF2|Q9UKS7|Q9UKS7-2 (UniProt Q9UKS7)	1.03 ± 0.072
H0YNP8|Q99081-3|Q99081 (UniProt Q99081)	0.935 ± 0.039

Target	NP40-soluble protein abundance
UniProt O43865	0.965 ± 0.063
A0A0B4J2C3|P13693|Q5W0H4 (UniProt P13693)	0.942 ± 0.021
A0A0C4DGS0|P56556 (UniProt P56556)	0.922 ± 0.055
J3KTE4|J3QR09|P84098 (UniProt P84098)	1 ± 0.027
MED7 (UniProt O43513)	1.17 ± 0.091
M0QZM1|M0R019|P52272|P52272-2 (UniProt P52272)	0.999 ± 0.016
UniProt O00567	1.1 ± 0.033
E5RFJ1|Q96MF7 (UniProt Q96MF7)	1.04 ± 0.012
A8MT02|P14678|P14678-2|P14678-3 (UniProt P14678)	1.34 ± 0.089
H7C0H2|Q96EV2|H0Y3K4 (UniProt Q96EV2)	0.942 ± 0.056
H3BUX2|J3KNF8|O43169 (UniProt O43169)	0.854 ± 0.08
I3L2M1|J3KNL2|Q8WYJ6 (UniProt Q8WYJ6)	0.945 ± 0.017
UniProt A0FGR8-2|H7BXI1|A0FGR8-6	1.02 ± 0.025
E7EQI7|Q12768 (UniProt Q12768)	1.06 ± 0.075
A0A087WYN9|Q7Z478 (UniProt Q7Z478)	2.31 ± 0.051
F8W057|Q9GZN1|Q9GZN1-2 (UniProt Q9GZN1)	1.11 ± 0.034
HAT1 (UniProt O14929)	0.995 ± 0.098
J9JID7|Q03252 (UniProt Q03252)	0.943 ± 0.063

Same assay, conditions: concentration: 4mM

Target	NP40-soluble protein abundance
UniProt O00560|O00560-2	0.937 ± 0.04
DNAJC13 (UniProt O75165)	1.3 ± 0.043
DYNC1LI2 (UniProt O43237)	0.905 ± 0.047
J3KNW7|Q9Y592|Q9Y592-2 (UniProt Q9Y592)	1.02 ± 0.032
SLC25A20 (UniProt O43772)	0.943 ± 0.012
C9JLB7|Q96HP4 (UniProt Q96HP4)	1.06 ± 0.075
B1AJY7|O75832 (UniProt O75832)	0.955 ± 0.065
A0A0A0MTC1|A0A0A0MTR7 (UniProt Q63HN8)	1.12 ± 0.083
H3BPD5|P78549|P78549-2|P78549-3 (UniProt P78549)	1.3 ± 0.1
J3KTD6|Q96GD4|Q96GD4-5 (UniProt Q96GD4)	1.6 ± 0.16
A0A0C4DGQ5|P04632 (UniProt P04632)	0.923 ± 0.022
A0A0G2JPT5|O75943|O75943-2 (UniProt O75943)	1.62 ± 0.32
B7ZBA0|Q8NI27 (UniProt Q8NI27)	1.89 ± 0.076
A0A0C4DGB9|Q9H2U2 (UniProt Q9H2U2)	0.953 ± 0.03
E9PEN0|Q8WYH8|Q8WYH8-2 (UniProt Q8WYH8)	1.36 ± 0.18
E7EUT5|P04406 (UniProt P04406)	0.9969 ± 0.0069
B4DWF2|Q9UKS7|Q9UKS7-2 (UniProt Q9UKS7)	1.04 ± 0.061
H0YNP8|Q99081-3|Q99081 (UniProt Q99081)	0.915 ± 0.041

Target	NP40-soluble protein abundance
UniProt O43865	0.963 ± 0.076
A0A0B4J2C3|P13693|Q5W0H4 (UniProt P13693)	0.915 ± 0.025
A0A0C4DGS0|P56556 (UniProt P56556)	0.901 ± 0.046
J3KTE4|J3QR09|P84098 (UniProt P84098)	0.968 ± 0.07
MED7 (UniProt O43513)	1.09 ± 0.056
M0QZM1|M0R019|P52272|P52272-2 (UniProt P52272)	1.01 ± 0.032
UniProt O00567	1.24 ± 0.02
E5RFJ1|Q96MF7 (UniProt Q96MF7)	1.03 ± 0.017
A8MT02|P14678|P14678-2|P14678-3 (UniProt P14678)	1.47 ± 0.05
H7C0H2|Q96EV2|H0Y3K4 (UniProt Q96EV2)	0.956 ± 0.086
H3BUX2|J3KNF8|O43169 (UniProt O43169)	0.877 ± 0.06
I3L2M1|J3KNL2|Q8WYJ6 (UniProt Q8WYJ6)	0.948 ± 0.022
UniProt A0FGR8-2|H7BXI1|A0FGR8-6	1.02 ± 0.015
E7EQI7|Q12768 (UniProt Q12768)	1.05 ± 0.076
A0A087WYN9|Q7Z478 (UniProt Q7Z478)	2.45 ± 0.092
F8W057|Q9GZN1|Q9GZN1-2 (UniProt Q9GZN1)	1.1 ± 0.065
HAT1 (UniProt O14929)	0.957 ± 0.08
J9JID7|Q03252 (UniProt Q03252)	1.01 ± 0.065
